Efa HMGR inh: inhibitors of E. faecalis class II HMGR, primary screen, biochemical, Enterococcus faecalis | HMG-CoA reductase (Enterococcus faecalis, mvaE) | purified E. faecalis HMGR, NADPH absorbance 340 nm kinetic | inhibition, % at 10 µM | hit rate 0.41% among 190,000 | AID 1066, 2008;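 active = inhibition above a set limit, the median over all tested compounds plus 3 SD, cut at about 9.5% in these data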;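 also: enzyme runs in reverse so mevalonate oxidation gives rising NADPH absorbance; 0% = complete reaction with DMSO and 100% = background rate lacking mevalonate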
PGE2 EP2 inh: human EP2 receptor antagonists, primary screen, TR-FRET cAMP, C6 glioma cells; Prostaglandin E2 receptor EP2 subtype (Homo sapiens), P43116; C6 glioma cells expressing human EP2; cells stimulated with saturating PGE2; inhibition, % at 25 µM; hit rate 0.52% among 260,000; AID 1422, 2008;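 active = percent inhibition above 40 after rounding to a whole number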;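 also: rat C6 glioma host cells with rolipram phosphodiesterase inhibitor present; the protocol text gives 20 µM as final concentration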
Target sequence (P43116 whole entry, looked up): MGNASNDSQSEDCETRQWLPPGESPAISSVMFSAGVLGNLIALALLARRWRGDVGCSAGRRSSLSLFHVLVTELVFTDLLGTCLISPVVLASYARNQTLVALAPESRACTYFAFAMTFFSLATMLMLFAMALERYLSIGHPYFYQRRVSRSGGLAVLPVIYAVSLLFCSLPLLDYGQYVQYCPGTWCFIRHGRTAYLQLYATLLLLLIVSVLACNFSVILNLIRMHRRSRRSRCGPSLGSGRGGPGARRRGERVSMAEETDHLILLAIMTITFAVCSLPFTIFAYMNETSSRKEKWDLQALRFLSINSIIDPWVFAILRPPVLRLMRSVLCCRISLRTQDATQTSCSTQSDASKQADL
GSH fluor: compound fluorescence on glutathione beads, profiling panel, artefact control, biophysical, 488/530 nm, flow cytometry; hit rate 0.25% among 190,000; AID 1776, 2009; GSH beads flow cytometry, compound fluorescence 488/530 nm; stronger effect = higher value; fluorescence (KMESF) at 10 µM; in the data active = fluorescence above about 89;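 also: glutathione beads carrying GST-tagged Bcl family fusion proteins plus one bare bead set; values are compound well signal with DMSO vehicle wells as background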
EP2 mod: EP2 receptor modulators, cAMP readout, primary screen, cell-based, HTRF cAMP, PGE2 stimulation; Prostaglandin E2 receptor EP2 subtype (Homo sapiens), P43116; EP2-expressing cells, cAMP HTRF FRET, PGE2 co-stimulation; induction, % at 25 µM; hit rate 0.83% among 260,000; AID 940, 2007;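 active = compounds whose cAMP rise, as percent of the full-agonist control response, exceeds 60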;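 also: rat C6 glioma line stably carrying human EP2 under a CMV promoter; the protocol text gives 20 µM as final concentration; 100% = response of wells given 1 µM PGE2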
Avidin bead fluor: green autofluorescence of compounds with avidin beads – biophysical, 488/530 nm, flow cytometry, artefact control, profiling panel; compound fluorescence 488/530 nm; stronger effect = higher value; fluorescence (KMESF) at 10 µM; hit rate 0.38% among 220,000; in the data active = fluorescence above about 47
* marks the source's active call; other numbers are inactive results; · = no result given; ! = a repeat was not active. Most compounds without a hit are left out; they make up all but 2.1% or so of the library.

SMILES	Efa HMGR inh	PGE2 EP2 inh	GSH fluor	EP2 mod	Avidin bead fluor
C[C@@]12CC[C@@H]3[C@H](CC=C4C[C@@H](O)CC[C@@]43C)[C@H]1CC[C@H]2N(CCO)CCO	·	49*	·	10	·
FC(F)(F)c1nnc(-c2ccccc2)nc1Oc1ccccc1	1	3	34	49	12
CCCCC[C@H](O)/C=C/[C@@H]1[C@@H](C/C=C\CCCC(=O)O)[C@H]2CO[C@@H]1C2	11*	11	20	98*	7
COc1ccc(NC(=S)NCCc2ccc(Cl)cc2)c(OC)c1	-2	58*	14	-40	7
O=C(COc1ccc2ccccc2c1)NNC(=O)Cc1cccc2ccccc12	1	5	11	-17	16
CCCc1c(O)nc(SCC(=O)NC(C)c2ccccc2)[nH]c1=O (stereo unspecified)	·	14	·	4	·
CCn1ncc(CO)c1C	·	6	·	-38	·
CCOc1ccc(/C=C2/SC(=O)NC2=O)c(OCC)c1	·	15	·	-37	·
Cc1cccc(OCC(=O)Nc2ccccc2N2CCCCC2)c1	-5	3	21	52	14
O=C(CCC1CCCN(C(=O)C2CCCC2)C1)NCc1ccc(F)c(F)c1 (stereo unspecified)	-4	6	12	12	11
COc1ccc(S(=O)(=O)N(CC(=O)N2CCOCC2)Cc2ccccc2)cc1	-2	10	10	1	230*
O=C(/C=C/c1ccccc1)N(Cc1nc2ccccc2c(=O)[nH]1)Cc1cccs1	·	10	·	63*	·
Cc1ccc(NC(=O)CSc2nnc3c(n2)[nH]c2ccc(F)cc23)cc1Cl	·	7	·	-85	·
O=C(c1cccc(F)c1)N1CCCN(C(=O)c2cccc(F)c2)CC1	-2	6	3	4	3
C[C@H]1[C@H](C)OC(=O)C[C@H](O)C[C@H](O)C[C@H](O)CC[C@H](O)[C@H](O)CC(=O)C[C@H](O)[C@H](C(=O)O)[C@H](O)C[C@H](O[C@H]2O[C@@H](C)[C@H](O)[C@@H](N)[C@@H]2O)C=CC=CC=CC=CCCC=CC=C[C@@](C)(O)[C@H]1O	·	44*	·	20	·
CC(C)(C)NC(=O)CN(C(=O)CNC(=O)c1cccs1)c1cccc2ccccc12	·	12	·	-12	·
CSc1ccc2c(c1)N(CCCN(C)C)c1ccccc1S2	·	11	·	17	·
CC(=O)N1CCN(c2cc(C)nc3c4c(C)cc(C)nc4nn23)CC1	·	·	·	3	·
Cc1cc(C)c2c(=O)n(CC(=O)N3CCC(Cc4ccccc4)CC3)sc2n1	3	·	21	0	4
COCCCn1c(SCc2nnc(-c3ccc(OC)c(OC)c3)o2)nnc1-c1ccncc1	9.9*	6	29	21	5
CCc1cc2cc3c(cc2nc1SCC(=O)Nc1cc(OC)cc(OC)c1)OCO3	·	12	·	69*	·
CC(=O)CSc1nc2ccc(Nc3nc(N4CCOCC4)nc(N4CCOCC4)n3)cc2s1	0	4	17	-28	9
CCn1c(C(CC(C)C)NC(=O)COC)nc2cccnc21 (stereo unspecified)	·	·	·	-3	·
CCOC(=O)c1ccc(NC(=O)CSc2nc3cc4c(cc3cc2C#N)OCCO4)cc1	·	15	·	83*	·
COc1ccccc1NC(C)=O	-5	12	251*	1	4
SMILES	Efa HMGR inh	PGE2 EP2 inh	GSH fluor	EP2 mod	Avidin bead fluor
O=c1c2c(-c3cccs3)csc2[nH]c(=S)n1-c1ccccc1	-4	66*	25	-1	15
CCOc1ccc(NC(=O)Cn2sc3nc(C)cc(C)c3c2=O)cc1	·	122*	·	-41	3
Cc1ccc(C2(C(=O)N[C@H](Cn3nc(-c4cccs4)ccc3=O)C(C)C)CC2)cc1	·	5	·	76*	·
O=[N+]([O-])c1ccc2c(c1)Cc1cc(N=Cc3ccc4c(c3)OCO4)ccc1-2	·	51*	·	-26	·
CC(C)Cn1c(N)c(S(=O)(=O)c2cccs2)c2nc3ccccc3nc21	-3	16	16	35	18
COCCNC(=O)c1c(NC(=O)c2cccc(C)c2)sc2c1CCCC2	·	12	·	2	·
CC(=O)OCC(=O)[C@@]1(O)CC[C@H]2[C@@H]3CCC4=CC(=O)CC[C@]4(C)[C@H]3[C@@H](O)C[C@@]21C	-1	10	21	2	12

Bioassay records (PubChem)
